Assay results reported in PubChem BioAssay (Tox21).
Inconclusive results are not listed. Unmarked numbers belong to inactive results. Activity calls are given as the source filed them. Calls come from the whole dose curve; as a rule, active = well fitted inhibition curve with a large enough effect in the repeat runs; inconclusive = weak or mixed curves; inactive = no such curve, though single readings can be large or run the other way.

What follows are compounds tested against Cytochrome P450 2C9 (Homo sapiens) (UniProt P11712) (assay: Cytochrome P450 Family 2 Subfamily C Member 9 (CYP2C9) small molecule antagonists: luciferase reporter qHTS assay (AID 1671198; note: nearly all actives have a fitted effect of over 50% in size)). Details: P450-Glo CYP2C9 enzyme assay, luciferin luminescence; series mostly up to 115 µM.
Chain of Cytochrome P450 2C9 (Homo sapiens) (P11712 whole entry, looked up): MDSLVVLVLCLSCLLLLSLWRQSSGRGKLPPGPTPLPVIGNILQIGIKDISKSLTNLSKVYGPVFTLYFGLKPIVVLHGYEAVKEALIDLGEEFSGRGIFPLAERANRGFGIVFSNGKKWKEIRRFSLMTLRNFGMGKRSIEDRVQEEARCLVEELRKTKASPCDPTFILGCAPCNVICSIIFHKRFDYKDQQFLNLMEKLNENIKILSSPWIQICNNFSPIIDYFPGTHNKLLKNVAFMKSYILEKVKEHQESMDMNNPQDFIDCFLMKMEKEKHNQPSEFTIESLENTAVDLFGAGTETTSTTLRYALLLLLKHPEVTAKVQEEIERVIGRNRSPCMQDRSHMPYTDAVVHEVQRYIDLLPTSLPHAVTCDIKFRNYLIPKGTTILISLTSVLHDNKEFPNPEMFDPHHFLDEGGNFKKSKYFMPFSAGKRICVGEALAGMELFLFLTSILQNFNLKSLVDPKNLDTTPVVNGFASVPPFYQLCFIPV
From the text: U.S. Tox21 Program National Center for Advancing Translational Sciences [NCATS] U.S. Environmental Protection Agency [EPA] National Institutes of Environmental Health Sciences [NIEHS] National Toxicology Program [NTP] U.S. Food and Drug Administration [FDA] Tox21 Assay Overview: Cytochrome P450 (CYP) enzymes are membrane-bound hemeproteins that play a key role in metabolism of drugs and xenobiotics. Evaluation of the effect of chemicals on CYP isozymes is useful to minimize the adverse drug reactions and toxicities in drug development process. Tox21 chemicals were tested for their effect on CYP enzyme activities by using P450-Glo (TM) screening systems (Promega Corporation, Madison, WI). These systems provide a luminescent method containing proluciferin substrates and are converted to luciferin products by CYP isozymes. The luciferin products formed are detected with a luciferin detection reagent, and the amount of light produced is proportional to CYP activity. P450-Glo (TM) CYP2C9 screening system (Catalog. No. V9790) was used to detect the compounds that interfere in CYP2C9 activity.
Tox21 Assay Protocol Summary: Two ul of enzyme-substrate mix was dispensed into medium binding white/solid 1536-well plates (Greiner Bio-One North America Inc., Monroe, NC) using a BioRaptr Flying Reagent Dispenser (FRD, Beckman Coulter, Brea, CA). […] The assay plates were incubated at room temperature for 10 min. Then 2 ul of NADPH regeneration solution was added to each well of the assay plates using an FRD and incubated at 37C for 1 h. The reaction was stopped by adding 4 ul of detection reagent using an FRD and after 20 min incubation at room temperature the luminescence signal was measured using a ViewLux plate reader (Perkin Elmer, Shelton, CT). Data were expressed as relative luminescence units.
% is set by controls: 0 for no effect and ±100 for the full control effect; potency is the fitted concentration of half-maximal effect.

Compound | Potency | activity change, negative = inhibition
O=C(Nc1ccccc1)c1ccccc1O | 31.7 µM (active) | 
CCCCCCCN | inactive | 
O=P(O)(OCc1ccccc1)OCc1ccccc1 | 22.4 µM (active) | 
CCCCCCCC#N | inactive | 
c1ccc(CNCCNCc2ccccc2)cc1 | inactive | 
CN(C)c1ccc(C(c2ccccc2)c2ccc(N(C)C)cc2)cc1 | 1.42 µM (active) | 
O=C(O)C1(C(=O)Nc2ccc(Cl)cc2Cl)CC1 | 15.9 µM (active) | 
Nc1c(CC(=O)O)cccc1C(=O)c1ccc(Br)cc1 | inactive | 
CCCCCCCCCc1ccc(OCCOCCO)cc1 | 10.6 µM (active) | 
C=CC(=O)OCCOCCOCCOCCOC(=O)C=C | inactive | 
C/C=C(/C(=C/C)c1ccc(OC(C)=O)cc1)c1ccc(OC(C)=O)cc1 | 7.76 µM (active) | 
CC(C)(CO)[N+](=O)[O-] | inactive | 
NCCCN1CCOCC1 | inactive | 
CCCCCC[C@@H](O)C/C=C\CCCCCCCC(=O)OC | 12.7 µM (active) | 
COc1ccc(C(=O)Nc2nc3ccccc3c(NCc3ccccc3)c2C#N)cc1 | 2 µM (active) | 
COC(C)OC | inactive | 
Nc1ncn([C@H]2C[C@H](O)[C@@H](CO)O2)c(=O)n1 | inactive | 
CC(C)(COC(=O)c1ccccc1)COC(=O)c1ccccc1 | 6.33 µM (active) | 
C[C@@H]1C[C@H]2[C@@H]3CCC4=CC(=O)C=C[C@]4(C)[C@@]3(F)[C@@H](O)C[C@]2(C)[C@@]1(O)C(=O)COC(=O)c1ccncc1 | 7.76 µM (active) | 
Cc1ccc(N=Nc2c(O)c(C(=O)O)cc3ccccc23)c(S(=O)(=O)O)c1 | 34.5 µM (active) | 

Compound | Potency | activity change, negative = inhibition
COc1cc(Cl)ccc1Oc1ccc(Cl)cc1Cl | 19.5 µM (active) | 
O=C(OCCc1ccccc1)c1ccccc1 | 31.7 µM (active) | 
C#C[C@]1(O)CC[C@H]2[C@@H]3CCc4cc(OC5CCCC5)ccc4[C@H]3CC[C@@]21C | 19.5 µM (active) | 
COC(=O)C1=C(C)NC(COC(N)=O)=C(C(=O)OC(C)C)C1c1cccc(Cl)c1Cl (stereo not given) | 8.71 µM (active) | 
O=C(NCC1CN(c2ccc(N3CCOCC3=O)cc2)C(=O)O1)c1ccc(Cl)s1 (stereo not given) | 9.77 µM (active) | 
CCCCCCCCCOS(=O)(=O)O | 22.4 µM (active) | 
CC1=CC=C(C(C)C)CC1 | 63.3 µM (active) | 
CCN(CC)c1ccc(C(=C2C=CC(=[N+](CC)CC)C=C2)c2cc(S(=O)(=O)O)ccc2S(=O)(=O)[O-])cc1 | 15.5 µM (active) | 
OCCNCc1ccccc1 | inactive | 
CCCCCCCCCCCCN1CCCCCC1=O | 31.7 µM (active) | 
CN1CCC(N(Cc2cccs2)c2ccccc2)CC1 | inactive | 
O=C(O)CC(=O)C(=O)O | inactive | 
CC(CC=O)c1ccccc1 (stereo not given) | 31.7 µM (active) | 
C#CCN(C)CCCOc1ccc(Cl)cc1Cl | 17.4 µM (active) | 
CC(CSC(=O)c1ccccc1)C(=O)N1C[C@@H](Sc2ccccc2)C[C@H]1C(=O)O (stereo not given in full) |  | -9.74% [at 23.6 µM]
CCN(CC)CCOC(=O)C(Cc1cccc2ccccc12)CC1CCCO1 (stereo not given) | inactive | 
C=C1[C@H]2CC[C@@H]3[C@H]2C(C)(C)CCC[C@]13C | inactive | 
O=C1c2ccccc2S(=O)(=O)N1CCCCN1CCN(c2ncccn2)CC1 | 15.5 µM (active) | 
Brc1c2ccccc2cc2ccccc12 | 35.9 µM (active) | 
NS(=O)(=O)c1ccc(N2CCCCS2(=O)=O)cc1 | inactive | 
